FLuc counter: firefly luciferase modulation, counter-screen for miR-21 project | P08659 | purified FLuc, Km substrates, luminescence inhibition | Potency, µM (series often up to 57.5 µM), without a hit: top-dose activity change, negative = inhibition, usual class: inhibitors | actives 6.9% (n = 360,000);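 note: plate controls were vehicle for no effect and reference inhibitor for full effect; nearly all actives have a fitted effect of over 55% in size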
Target sequence (P08659 whole entry, looked up): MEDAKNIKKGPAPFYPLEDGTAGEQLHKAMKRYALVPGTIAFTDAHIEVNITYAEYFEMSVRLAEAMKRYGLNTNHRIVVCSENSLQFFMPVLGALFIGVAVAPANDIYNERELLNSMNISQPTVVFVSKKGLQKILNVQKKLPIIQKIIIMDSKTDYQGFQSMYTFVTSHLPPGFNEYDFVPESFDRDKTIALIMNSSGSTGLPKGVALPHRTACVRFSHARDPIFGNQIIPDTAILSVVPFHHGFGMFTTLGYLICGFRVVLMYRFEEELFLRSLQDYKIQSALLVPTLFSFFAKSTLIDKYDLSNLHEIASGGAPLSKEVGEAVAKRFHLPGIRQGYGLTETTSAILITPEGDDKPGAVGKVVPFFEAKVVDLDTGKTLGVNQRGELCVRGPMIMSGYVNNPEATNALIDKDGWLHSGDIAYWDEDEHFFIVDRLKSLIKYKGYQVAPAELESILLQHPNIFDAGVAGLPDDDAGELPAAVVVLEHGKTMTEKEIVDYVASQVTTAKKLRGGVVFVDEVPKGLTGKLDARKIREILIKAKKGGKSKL
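Biochemical qHTS of compounds, final roughly 60 µM downward over six points, against 10 nM purified firefly luciferase using Km concentrations of substrates (10 uM D-luciferin, 10 uM ATP) in Tris acetate pH 7.5 buffer; luminescence output.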
ELG1 genotox: induces genotoxicity in HEK293T cells with luciferase-tagged ELG1; HEK293T ELG1-luciferase reporter, luminescence, 16 h; Potency, µM (series often up to 46 µM), inactives show at the top dose activity change, positive = activation, usual class: activators; actives 1.3% (n = 330,000); note: % of control where 0% means no effect; nearly all actives have a fitted effect of over 60% in size
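ELG1-luciferase HEK293T cells, 2,000/well; compound pinned in; 16 hr, 37 °C, 5% CO2; ONE-Glo, 30 min RT; luminescence on CCD imager.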
SMN2 splice enh: increases expression of the SMN2 splice variant | HEK293 SMN2-luciferase splicing reporter, luminescence, 30-36 h | AID 1458 | Potency, µM (series often up to 46.1 µM), inactives show top-dose activity change, positive = activation, most hits filed as activators | actives 2.8% (n = 210,000); note: % of control where 0% means no effect; nearly all actives have a fitted effect of over 55% in size
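HEK293 cells carry an SMN2 […]–luciferase reporter in which exon 7 inclusion puts luciferase in frame. Cells were plated 10-12 h before compound addition, then incubated 30-36 h at 37C. ONE-Glo luminescence was read; sodium butyrate at 4.5 mM final served as control.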
ELG1 repair inh: blocks ELG1-dependent DNA repair in HEK293T cells. HEK293T ELG1-luciferase reporter, luminescence, 16 h; DNA damage induced by 5-fluorouridine. Potency, µM (highest dose often 46.1 µM), for inactives: at the highest dose activity change, negative = inhibition, hits mostly inhibitors. actives 2.3% (n = 330,000). AID 504467; note: % is set by controls: 0 for no effect and ±100 for the full control effect; nearly all actives have a fitted effect of over 55% in size
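5-Fluorouridine DNA damage + compound/DMSO, 2,000 cells/well, 16 h, 37 °C/5% CO2. ONE-Glo, 30 min RT, luminescence. Readout = decrease in reporter signal.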
Rab9 prom act: activators of Rab9 promoter; Huh7 Rab9 promoter-luciferase reporter, luminescence, 24 h; Potency, µM (doses to about 9.22 µM), for inactives: top-dose activation, negative = inhibition, hits mostly activators; actives 2.8% (n = 320,000); AID 485297; note: % of control where 0% means no effect; nearly all actives have a fitted effect of over 60% in size
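Measured in stably transfected Huh7 cells bearing a Rab9 promoter–luciferase construct: 24 h compound treatment at 37 °C, followed by luminescence detection.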
NPC1 promoter act: activators of NPC1 promoter | Huh7 NPC1 promoter luciferase reporter, 24 h | Potency, µM (top dose mostly 9.22 µM), for inactives: top-dose activation, usual class: activators | actives 2.4% (n = 320,000) | AID 485313; note: % of control where 0% means no effect; nearly all actives have a fitted effect of over 60% in size
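Compounds in DMSO were transferred onto Huh7 NPC1-luciferase reporter cells pre-incubated 2 h; after 24 h at 37 °C, Amplite reagent was dispensed and luminescence recorded 10 min later.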
Active calls of the source: *. Shown are actives, neighbours in structure and some others; about 9.4% of the full set was active somewhere. Calls come from the whole dose curve; as a rule, active = well fitted curve in the direction sought with a large enough effect; inconclusive = small, poorly fitted or top-dose-only effect, or another doubt; inactive = no such curve, though single readings can be large; an effect the other way counts as inactive or inconclusive. Potency is the fitted concentration of half-maximal effect.

How did Cc1ccc([N+](=O)[O-])c2cccnc12 do in these assays?
FLuc counter: -1%; ELG1 genotox: 0%; SMN2 splice enh: 9%; ELG1 repair inh: 14%; Rab9 prom act: 7%; NPC1 promoter act: -3%

Results for N#CCCn1c(=O)c(CCc2ccccc2)nc2cnc(N3CCOCC3)nc21 ?
SMN2 splice enh: -3%

What do the screens show for `COc1ccc2c(c1)[nH]c1c(N3CCN(Cc4ccc5c(c4)OCO5)CC3)ncnc12`?
FLuc counter: -19%; ELG1 genotox: -19%; SMN2 splice enh: -69%; ELG1 repair inh: 21µM*; Rab9 prom act: -28%; NPC1 promoter act: -29%

Results for Cc1ccc(NC(=O)c2ccc(CSc3nnnn3C)cc2)cc1 ?
FLuc counter: 4.8µM*; ELG1 genotox: inconclusive; SMN2 splice enh: 8.9µM*; ELG1 repair inh: inconclusive; Rab9 prom act: 1.6µM*; NPC1 promoter act: 2µM*

What do the screens show for `CC(C)C(=O)Nc1nnc(S(=O)(=O)N(C)Cc2ccc(F)cc2)s1`?
FLuc counter: 4%

How did Cc1ccc(C(=O)/C=C/c2ccc(-c3ccccc3[N+](=O)[O-])o2)cc1 do in these assays?
FLuc counter: 19µM*; ELG1 genotox: 11%; SMN2 splice enh: -1%; ELG1 repair inh: 2%; Rab9 prom act: 17%; NPC1 promoter act: inconclusive

Results for CCN(CC)c1ccc(NC(=O)c2ccc3c(c2)c(C)c(C)n3C)cc1 ?
FLuc counter: 9.5µM*; ELG1 genotox: 1%; SMN2 splice enh: -28%; ELG1 repair inh: inconclusive; Rab9 prom act: 1%; NPC1 promoter act: -4%

Results for O=C(NCc1ccccc1)c1cc(-c2ccncc2)nc2ccccc12 ?
FLuc counter: -18%; ELG1 genotox: -8%; ELG1 repair inh: 0%; Rab9 prom act: 5%; NPC1 promoter act: 0%

What do the screens show for `Cc1ccc(-c2c(C)n3c4c(=O)n(C)c(=O)n(C)c4nc3n2CCCO)cc1`?
FLuc counter: 0%; SMN2 splice enh: -51%

How did Fc1ccc(Cn2ccc(-c3cnc(-c4ccccc4)s3)n2)cc1 do in these assays?
FLuc counter: 11µM*; ELG1 genotox: inconclusive; SMN2 splice enh: -27%; ELG1 repair inh: inconclusive; Rab9 prom act: 3.2µM*; NPC1 promoter act: inconclusive

What do the screens show for `COc1cc(/C=N/NC(=O)c2ccc(N(C)S(=O)(=O)c3ccccc3)cc2)cc(OC)c1OC`?
FLuc counter: -2%; ELG1 genotox: -7%; SMN2 splice enh: -9%; ELG1 repair inh: inconclusive; Rab9 prom act: -12%; NPC1 promoter act: 0%

What do the screens show for `COc1ccc(-n2nc3ccc(N)cc3n2)cc1Cl`?
FLuc counter: 1.5µM*; ELG1 genotox: inconclusive; ELG1 repair inh: inconclusive; Rab9 prom act: 14%; NPC1 promoter act: 21%

How did CC1(CC(=O)N/N=C/c2ccc(-c3ccc(C(=O)O)cc3)o2)OCCO1 do in these assays?
FLuc counter: inconclusive; ELG1 genotox: 4%; SMN2 splice enh: 0%; ELG1 repair inh: -2%; Rab9 prom act: -12%; NPC1 promoter act: -4%

Results for CN(C)c1ccc(N=Nc2cccc3ccoc23)cc1 ?
FLuc counter: 1.2µM*; ELG1 genotox: 6.5µM*; SMN2 splice enh: 3.5µM*; ELG1 repair inh: inconclusive; Rab9 prom act: inconclusive; NPC1 promoter act: inconclusive

What do the screens show for `Cc1ccc(OC(F)F)c(NC(=O)Nc2ccc3c(c2)OCO3)c1`?
FLuc counter: inconclusive; ELG1 genotox: -5%; ELG1 repair inh: -8%; Rab9 prom act: 6%; NPC1 promoter act: 4%

Results for COc1ccc(NC(=O)CSc2ccccn2)cc1 ?
FLuc counter: inconclusive; ELG1 genotox: 16%; SMN2 splice enh: inconclusive; ELG1 repair inh: inconclusive; Rab9 prom act: inconclusive; NPC1 promoter act: 21%

Results for COc1ccc(CN2CCN(C(=O)c3ccc(S(=O)(=O)N4CCCCCC4)cc3)CC2)cc1 ?
FLuc counter: 6%; ELG1 genotox: -1%; ELG1 repair inh: 10µM*; Rab9 prom act: -25%; NPC1 promoter act: -19%

Screening data: PubChem BioAssay, National Center for Advancing Translational Sciences (NCATS)
